# In ChEMBL document CHEMBL3988442, “University of Dundee, Small-Polar-MMV Screening Library” (2021):
# In all, about 48,000 compounds went through this assay and about 13,000 (27%) showed an effect of 50% or more. The list shows a part of the results.
# Test system: Wolbachia pipientis
# Assay: Anti-Wolbachia Cell-Based Screen
# Assay type: functional
# Set-up: scale not given: in the data most compounds retested in dose-response had high values
# Conditions: 5 µM
row,SMILES,Percent Effect
1,CCOC[C@H]1CC[C@H]2[C@H](CCN2Cc2c(C)noc2C)O1.O=C(O)C(F)(F)F,4.615%
2,CCn1ccnc1CN1CCCN(C(=O)Cc2ccc(C)s2)CC1,99.83%
3,Oc1cccc2ccc(CN3CCC4(CCNCC4)C3)nc12,2.778%
4,Cc1csc(CN2CCC[C@]3(C[C@@H](Oc4ccccn4)CO3)C2)n1.O=C(O)C(F)(F)F.O=C(O)C(F)(F)F,133.6%
5,C/C(=C\c1ccco1)CN(C)C(C)Cc1cc(C)ccn1 (stereo not given),32.02%
6,Cc1ncc(CN2CCC3(CCCN(CC4CCC4)C3)C2)cn1 (stereo not given),97.43%
7,COc1ccc(C2SCC(=O)Nc3ccsc32)cc1 (stereo not given),24.55%
8,COc1c(CNCCc2c[nH]c3ccccc23)c(C(C)C)nn1C,95.04%
9,CCOC(=O)[C@@H]1[C@@H](c2ccccc2)CN2CCN(C(C)=O)C[C@H]12,87.07%
10,Cc1ccccc1CC(=O)N1C[C@H]2CC[C@@H]1CN(Cc1cccnc1)C2,5.499%
11,CC[C@H]1CN2CC[C@H]1C[C@@H]2CNCc1cccc(C#N)c1,6.24%
12,CCn1ncc(CN2CCCC(C(=O)c3ccc(Cl)cc3)C2)c1C (stereo not given),-8.229%
13,COc1ccc(C(=O)N2CCOC3(CNCCOC3)C2)c(OC)n1 (stereo not given),-6.762%
14,CN(C)C(=O)CN1C[C@@H]2CC[C@H](C1)N(C(=O)Cc1ccccc1Cl)C2,-1.206%
15,O=C(Nc1ccccc1)[C@H]1CN2CCC1C[C@@H]2Cn1cc(CO)nn1 (stereo not given in full),-4.286%
16,CS(=O)(=O)N1CCC2(CCCN(Cc3ccccn3)C2)CC1.O=C(O)C(F)(F)F,4.513%
17,Cn1cc(CN2CCC[C@]3(C[C@H](Oc4ccccn4)CO3)C2)cn1,94%
18,Cc1cc(CN2CC[C@H]3C[C@H](C(=O)N(C)C)O[C@@H]3C2)no1,-3.331%
19,Cc1ccccc1CC(=O)N1C[C@@H](O)[C@H](N2CCOCC2)C1,153.4%
20,COCC(=O)NC[C@H]1C[C@@H]2CCN1C[C@@H]2CN1CCc2ccccc2C1,-3.386%
21,CC(C)CNC(=O)N1CCOC2(CCNCC2)C1,-1.344%
22,Cn1cc(N2CC[C@@H]3CN(Cc4ccncc4)C[C@H]3C2=O)cn1.O=C(O)C(F)(F)F.O=C(O)C(F)(F)F,-47.34%
23,O=C1CSC(c2ccsc2)c2c(n(C3CCOCC3)[nH]c2=O)N1 (stereo not given),12.85%
24,CCc1ccc2ncn(Cc3ncc[nH]3)c(=O)c2c1,108.2%
25,Cc1cccc2cc(CN3CCCN4CCC[C@H]4C3)c(=O)[nH]c12,-11.16%
26,CN1CCN(C[C@H]2CN3CC[C@H]2C[C@@H]3CNC(=O)c2ccco2)CC1,-8.219%
27,CC(C)NC1CC2(CCNCC2)c2cc(F)ccc21.Cl.Cl (stereo not given),1.689%

row,SMILES,Percent Effect
1,CCc1nc(CN2CCCN(C(=O)Cc3cccs3)CC2)cs1,-3.679%
2,O=C(c1ccc(-n2ccnc2)nc1)N1CCN2CCCCC2C1 (stereo not given),-5.274%
3,Cc1noc(C)c1CN1CC[C@H]2O[C@@H](C(=O)N3CCCC3)CC[C@H]21.O=C(O)C(F)(F)F,9.45%
4,Cc1nn(C)c2ncc(S(=O)(=O)N3CCCN4CCCC4C3)cc12 (stereo not given),-8.04%
5,CCN1CCC2(COCc3c(C)nc(N(C)C)nc32)C1 (stereo not given),108.4%
6,C[C@H]1C[C@@H]2CCN(CC3CCOCC3)C[C@H]2O1,-3.08%
7,Cn1cc(CN2CC[C@]3(C[C@H](Oc4ccccn4)CO3)C2)cn1.O=C(O)C(F)(F)F.O=C(O)C(F)(F)F,102.3%
8,CC(C)CN1CCC2(COCc3cnc(-c4ccccc4)nc32)C1.O=C(O)C(F)(F)F (stereo not given),105.5%
9,O=C(O)C(F)(F)F.O=C(O)C(F)(F)F.c1ccc(O[C@@H]2CC[C@H]3[C@H]2OCCN3CC2CCOCC2)nc1,-13.85%
10,CS(=O)(=O)Cc1nc(CN2CC=C(c3ccccc3)CC2)cs1,9.315%
11,COCC1CC2(CCNCC2)CN1c1ncccn1 (stereo not given),-4.112%
12,CNCCc1nc2cc(F)ccc2[nH]1.Cl.Cl,-2.58%
13,CNc1ncccc1C(=O)N1CCC2(CCN(C)C2)CC1,-14.87%
14,NCC1(c2cccc(C(F)(F)F)c2)CCC1,15.34%
15,CO[C@H]1CCN(S(=O)(=O)N(C)C)[C@@H]2CN(Cc3cccnc3)C[C@H]12.O=C(O)C(F)(F)F.O=C(O)C(F)(F)F,0.8682%
16,O=C(O)C(F)(F)F.O=C(O)C(F)(F)F.O=C(O)C(F)(F)F.c1ccc(CN2CC[C@@H]3[C@@H](CO[C@@H]3CNc3ncccn3)C2)nc1,94.77%
17,O=C1O[C@@H]2CN(Cc3ccsc3)C[C@@H]2N1Cc1ccccn1,-2.572%
18,COCCN1C[C@@H]2OCCN(c3ccnc(N(C)C)n3)[C@@H]2C1,104.4%
19,COCCN1CCC2(CC1)C(=O)Nc1ccc(C(=O)NC(C)C)cc12.O=C(O)C(F)(F)F,101%
20,CCCn1cc(C(=O)NC(C(=O)O)c2ccccc2C(F)(F)F)c(C)n1 (stereo not given),7.837%
21,CCN1CCOCC2(CCCN(C(=O)c3conc3C)C2)C1.O=C(O)C(F)(F)F (stereo not given),89.52%
22,CCOC(=O)[C@@H]1[C@@H](c2ccccc2)CN2CCN(S(C)(=O)=O)C[C@H]12,100.2%
23,CCc1noc(CN2CCOC3(CCCC3)C2)n1,98.78%
24,Cc1noc(C)c1CN1CC[C@@H]2O[C@@H](COCC(C)C)CC[C@@H]21.O=C(O)C(F)(F)F,-18.54%
25,CNC(=O)c1ccc2c(c1)C1(CCN(CC3CC3)CC1)C(=O)N2.O=C(O)C(F)(F)F,108.4%
26,Cc1ccc2c(n1)N(CC1CC1)CCN(S(=O)(=O)C1CC1)C2.O=C(O)C(F)(F)F,2.676%
27,CN1CCC2(CC1)C(=O)N(C)c1ccc(F)cc12.Cl,-19.58%

row,SMILES,Percent Effect
1,Cc1cccc(CN2C(=O)C[C@@H]3[C@@H]2CCN3Cc2ccsc2)n1.O=C(O)C(F)(F)F.O=C(O)C(F)(F)F,96.12%
2,Cc1ccccc1CC(=O)N1C[C@@H](O)[C@H](N2CCC(F)(F)CC2)C1,138.7%
3,Cc1ccccc1-n1cc(C2=CCN(CCN3CCOCC3)CC2)cn1,-7.999%
4,CS(=O)(=O)N1CCN(CC2CC2)c2ncccc2C1,6.456%
5,O=C(c1ncccn1)N1C[C@@H]2CN(CC3CC3)CCO[C@@H]2C1,-1.954%
6,CC(C)=CCN1C[C@H]2CC[C@@H]1CN(Cc1cc(=O)[nH]c(=O)[nH]1)C2,7.172%
7,O=C(N[C@H]1COC[C@@H]1N1CCCC1)c1c[nH]nc1C1CCCCC1,3.503%
8,CCCn1ncc(CN2CCCC(C(=O)c3ccc(SC)cc3)C2)c1C (stereo not given),-6.021%
9,O=C(Cc1csc(-c2ncccn2)n1)N1CCN2CCCCC2C1 (stereo not given),6.768%
10,O=C(C1CC=CC1)N1CCC2(CC1)OCCO2,105.5%
11,CCc1ncc(CN2CCC3(CCCN(CC4CCC4)C3)C2)cn1 (stereo not given),67.34%
12,Cc1ccc(N2CC[C@@H]3CN(Cc4cc[nH]n4)C[C@@H]3C2)nn1.O=C(O)C(F)(F)F,-9.951%
13,COc1ccc2ncn(Cc3ncc[nH]3)c(=O)c2c1,121%
14,CC[C@H]1CN2CC[C@H]1C[C@@H]2CNC(=O)Nc1ccccc1,-4.877%
15,O=C(O)C(F)(F)F.O=C(O)C(F)(F)F.O=C1N(c2cccnc2)CCC12CCCN(Cc1ccco1)C2 (stereo not given),8.384%
16,Cc1cc(C)c(CNc2cnc3ccccc3n2)c(=O)[nH]1,10.07%
17,CNC(=O)CN1CCOCC2(CCCN(Cc3cccnc3)C2)C1.O=C(O)C(F)(F)F.O=C(O)C(F)(F)F.O=C(O)C(F)(F)F (stereo not given),-4.883%
18,COc1cccc(CC(C)NC(=O)NC(C)C)c1 (stereo not given),-4.746%
19,O=C(C[C@H]1[C@H]2CN(Cc3ccncc3)C[C@@H]12)N1CCCC1.O=C(O)C(F)(F)F.O=C(O)C(F)(F)F,16.46%
20,Cn1nc(-c2cccs2)cc1[C@H]1CN2CC[C@H]1C[C@@H]2CNS(C)(=O)=O,-2.456%
21,Fc1cnc(N2C[C@H]3CN(Cc4cccc(F)c4)C[C@H]3C2)nc1.O=C(O)C(F)(F)F.O=C(O)C(F)(F)F,5.307%
22,Cc1ccc(Cl)cc1-n1nnnc1C1(N2CCCC2)CCCCC1,-13.17%
23,Cc1cnc(N2CCC3(CC2)COCCN(C(C)C)C3)nc1.O=C(O)C(F)(F)F,7.175%
24,Cl.O=C(C1CCC1)N1CCC2(CCNCC2)C1,-22.91%
25,O=C1NCc2ccccc2CC12CCN(Cc1ccncc1Cl)C2 (stereo not given),100.7%
26,CNC(=O)[C@@H]1[C@H]2CNCCN2C[C@H]1c1ccccc1,84.83%
